Experiment [1] has as its target T1, Tyrosine-protein kinase receptor TYRO3 (Homo sapiens) (UniProt Q06418).
T1 sequence (whole entry): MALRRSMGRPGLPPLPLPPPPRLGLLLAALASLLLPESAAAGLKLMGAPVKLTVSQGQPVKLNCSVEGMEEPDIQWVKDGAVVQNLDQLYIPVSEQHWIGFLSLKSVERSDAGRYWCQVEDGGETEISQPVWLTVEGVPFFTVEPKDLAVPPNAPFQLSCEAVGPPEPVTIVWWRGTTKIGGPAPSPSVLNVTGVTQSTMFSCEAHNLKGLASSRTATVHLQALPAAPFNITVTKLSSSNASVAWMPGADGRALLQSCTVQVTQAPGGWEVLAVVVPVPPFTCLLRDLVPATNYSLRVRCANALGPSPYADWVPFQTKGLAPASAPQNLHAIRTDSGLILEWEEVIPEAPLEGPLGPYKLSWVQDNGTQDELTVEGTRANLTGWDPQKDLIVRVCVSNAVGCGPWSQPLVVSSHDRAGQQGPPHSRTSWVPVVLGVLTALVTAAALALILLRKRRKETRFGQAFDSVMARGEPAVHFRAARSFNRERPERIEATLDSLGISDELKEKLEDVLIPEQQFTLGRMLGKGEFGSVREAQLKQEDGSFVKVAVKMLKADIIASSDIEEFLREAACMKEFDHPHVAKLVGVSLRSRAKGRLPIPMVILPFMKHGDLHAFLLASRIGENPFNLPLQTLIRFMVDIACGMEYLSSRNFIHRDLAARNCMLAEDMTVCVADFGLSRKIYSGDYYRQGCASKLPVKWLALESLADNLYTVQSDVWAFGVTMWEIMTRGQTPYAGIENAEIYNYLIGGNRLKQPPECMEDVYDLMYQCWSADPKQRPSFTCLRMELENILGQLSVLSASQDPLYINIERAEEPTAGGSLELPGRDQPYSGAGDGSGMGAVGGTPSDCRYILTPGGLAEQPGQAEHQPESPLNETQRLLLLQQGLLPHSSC
Particulars: at 1 µM.

For experiment [2], the target named is Tyrosine-protein kinase Yes (Homo sapiens) (UniProt P07947). The note with it: at 0.1 µM.
Experiment [3] shares this target. The note with it: at 1 µM.
In experiment [4] the target is T2, Tyrosine-protein kinase ZAP-70 (Homo sapiens) (UniProt P43403).
T2 sequence (whole entry): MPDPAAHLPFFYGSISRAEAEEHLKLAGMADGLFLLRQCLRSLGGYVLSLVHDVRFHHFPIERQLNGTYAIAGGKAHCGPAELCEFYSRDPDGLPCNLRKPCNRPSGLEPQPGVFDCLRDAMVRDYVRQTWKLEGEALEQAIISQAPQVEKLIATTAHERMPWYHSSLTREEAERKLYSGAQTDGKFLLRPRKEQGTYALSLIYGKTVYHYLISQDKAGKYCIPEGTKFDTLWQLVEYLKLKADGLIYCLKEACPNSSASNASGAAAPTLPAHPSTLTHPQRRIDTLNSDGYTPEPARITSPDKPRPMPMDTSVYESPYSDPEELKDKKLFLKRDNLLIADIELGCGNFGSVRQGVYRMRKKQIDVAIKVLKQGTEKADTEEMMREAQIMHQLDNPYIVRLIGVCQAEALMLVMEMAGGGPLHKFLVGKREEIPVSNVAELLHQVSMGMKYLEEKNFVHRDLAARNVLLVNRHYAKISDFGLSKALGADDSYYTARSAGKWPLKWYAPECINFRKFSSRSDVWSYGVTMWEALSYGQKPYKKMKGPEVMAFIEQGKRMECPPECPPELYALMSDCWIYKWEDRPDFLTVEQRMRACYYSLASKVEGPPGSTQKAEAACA
Particulars: at 0.1 µM.

Experiment [5] addresses T2, Tyrosine-protein kinase ZAP-70 (Homo sapiens). Particulars: at 1 µM.
In experiment [6] the target is Serine/threonine-protein kinase B-raf (Homo sapiens) (UniProt P15056). The note with it: at 0.1 µM.
Experiment [7] shares this target. The note with it: at 1 µM.
Experiment [8] relates to Serine/threonine-protein kinase B-raf (Homo sapiens), P15056 [V600E]. Particulars: at 0.1 µM.
The test system is the same in experiment [9]. The note with it: at 1 µM.
Experiment [10] concerns the target RAF proto-oncogene serine/threonine-protein kinase (Homo sapiens) (UniProt P04049). Particulars: at 0.1 µM.
Experiment [11] shares this target. The note with it: at 1 µM.
In experiment [12] the target is T3, Interleukin-1 receptor-associated kinase 4 (Homo sapiens) (UniProt Q9NWZ3).
T3 sequence (whole entry): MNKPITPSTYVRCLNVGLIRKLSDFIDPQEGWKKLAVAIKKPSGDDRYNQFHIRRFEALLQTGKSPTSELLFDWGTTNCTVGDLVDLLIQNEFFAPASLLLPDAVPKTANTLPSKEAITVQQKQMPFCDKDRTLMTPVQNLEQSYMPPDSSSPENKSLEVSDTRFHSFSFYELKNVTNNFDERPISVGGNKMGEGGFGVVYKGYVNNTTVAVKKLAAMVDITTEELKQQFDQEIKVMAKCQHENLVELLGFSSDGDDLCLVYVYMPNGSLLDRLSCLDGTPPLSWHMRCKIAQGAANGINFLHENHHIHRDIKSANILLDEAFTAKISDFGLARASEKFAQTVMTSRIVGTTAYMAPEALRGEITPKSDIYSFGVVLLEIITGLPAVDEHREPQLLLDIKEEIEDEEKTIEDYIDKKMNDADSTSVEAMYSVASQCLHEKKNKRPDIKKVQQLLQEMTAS
Particulars: at 0.1 µM.

The target in experiment [13] is T3, Interleukin-1 receptor-associated kinase 4 (Homo sapiens). Particulars: at 1 µM.
Experiment [14] concerns the target Leucine-rich repeat serine/threonine-protein kinase 2 (Homo sapiens) (UniProt Q5S007). The note with it: at 0.1 µM.
The target is the same in experiment [15]. Particulars: at 1 µM.
Experiment [16] has as its system Leucine-rich repeat serine/threonine-protein kinase 2 (Homo sapiens), Q5S007 [G2019S]. The note with it: at 0.1 µM.
The test system is the same in experiment [17]. Particulars: at 1 µM.

Serine/threonine-protein kinase B-raf (Homo sapiens), sequence (P15056 whole entry): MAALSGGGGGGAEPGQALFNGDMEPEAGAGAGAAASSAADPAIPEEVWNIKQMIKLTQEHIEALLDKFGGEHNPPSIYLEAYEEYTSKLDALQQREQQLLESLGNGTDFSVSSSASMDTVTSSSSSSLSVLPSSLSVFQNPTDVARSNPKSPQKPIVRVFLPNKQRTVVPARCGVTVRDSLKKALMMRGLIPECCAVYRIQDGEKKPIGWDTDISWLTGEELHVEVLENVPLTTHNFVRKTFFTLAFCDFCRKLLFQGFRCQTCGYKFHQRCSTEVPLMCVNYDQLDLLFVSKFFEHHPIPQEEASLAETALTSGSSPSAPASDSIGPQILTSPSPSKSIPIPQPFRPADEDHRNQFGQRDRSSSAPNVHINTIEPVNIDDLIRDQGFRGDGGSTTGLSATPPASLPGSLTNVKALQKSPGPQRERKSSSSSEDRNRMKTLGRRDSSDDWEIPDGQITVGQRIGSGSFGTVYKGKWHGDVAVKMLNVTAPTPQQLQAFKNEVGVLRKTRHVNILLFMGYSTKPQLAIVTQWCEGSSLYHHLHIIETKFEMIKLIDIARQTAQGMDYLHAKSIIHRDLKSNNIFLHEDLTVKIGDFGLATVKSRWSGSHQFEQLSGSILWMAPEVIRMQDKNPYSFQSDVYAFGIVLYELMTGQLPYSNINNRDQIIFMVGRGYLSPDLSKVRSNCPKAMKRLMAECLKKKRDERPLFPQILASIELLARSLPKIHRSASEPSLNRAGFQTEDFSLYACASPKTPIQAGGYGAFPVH
Leucine-rich repeat serine/threonine-protein kinase 2 (Homo sapiens), Q5S007 [G2019S], sequence (Q5S007 whole entry G2019S): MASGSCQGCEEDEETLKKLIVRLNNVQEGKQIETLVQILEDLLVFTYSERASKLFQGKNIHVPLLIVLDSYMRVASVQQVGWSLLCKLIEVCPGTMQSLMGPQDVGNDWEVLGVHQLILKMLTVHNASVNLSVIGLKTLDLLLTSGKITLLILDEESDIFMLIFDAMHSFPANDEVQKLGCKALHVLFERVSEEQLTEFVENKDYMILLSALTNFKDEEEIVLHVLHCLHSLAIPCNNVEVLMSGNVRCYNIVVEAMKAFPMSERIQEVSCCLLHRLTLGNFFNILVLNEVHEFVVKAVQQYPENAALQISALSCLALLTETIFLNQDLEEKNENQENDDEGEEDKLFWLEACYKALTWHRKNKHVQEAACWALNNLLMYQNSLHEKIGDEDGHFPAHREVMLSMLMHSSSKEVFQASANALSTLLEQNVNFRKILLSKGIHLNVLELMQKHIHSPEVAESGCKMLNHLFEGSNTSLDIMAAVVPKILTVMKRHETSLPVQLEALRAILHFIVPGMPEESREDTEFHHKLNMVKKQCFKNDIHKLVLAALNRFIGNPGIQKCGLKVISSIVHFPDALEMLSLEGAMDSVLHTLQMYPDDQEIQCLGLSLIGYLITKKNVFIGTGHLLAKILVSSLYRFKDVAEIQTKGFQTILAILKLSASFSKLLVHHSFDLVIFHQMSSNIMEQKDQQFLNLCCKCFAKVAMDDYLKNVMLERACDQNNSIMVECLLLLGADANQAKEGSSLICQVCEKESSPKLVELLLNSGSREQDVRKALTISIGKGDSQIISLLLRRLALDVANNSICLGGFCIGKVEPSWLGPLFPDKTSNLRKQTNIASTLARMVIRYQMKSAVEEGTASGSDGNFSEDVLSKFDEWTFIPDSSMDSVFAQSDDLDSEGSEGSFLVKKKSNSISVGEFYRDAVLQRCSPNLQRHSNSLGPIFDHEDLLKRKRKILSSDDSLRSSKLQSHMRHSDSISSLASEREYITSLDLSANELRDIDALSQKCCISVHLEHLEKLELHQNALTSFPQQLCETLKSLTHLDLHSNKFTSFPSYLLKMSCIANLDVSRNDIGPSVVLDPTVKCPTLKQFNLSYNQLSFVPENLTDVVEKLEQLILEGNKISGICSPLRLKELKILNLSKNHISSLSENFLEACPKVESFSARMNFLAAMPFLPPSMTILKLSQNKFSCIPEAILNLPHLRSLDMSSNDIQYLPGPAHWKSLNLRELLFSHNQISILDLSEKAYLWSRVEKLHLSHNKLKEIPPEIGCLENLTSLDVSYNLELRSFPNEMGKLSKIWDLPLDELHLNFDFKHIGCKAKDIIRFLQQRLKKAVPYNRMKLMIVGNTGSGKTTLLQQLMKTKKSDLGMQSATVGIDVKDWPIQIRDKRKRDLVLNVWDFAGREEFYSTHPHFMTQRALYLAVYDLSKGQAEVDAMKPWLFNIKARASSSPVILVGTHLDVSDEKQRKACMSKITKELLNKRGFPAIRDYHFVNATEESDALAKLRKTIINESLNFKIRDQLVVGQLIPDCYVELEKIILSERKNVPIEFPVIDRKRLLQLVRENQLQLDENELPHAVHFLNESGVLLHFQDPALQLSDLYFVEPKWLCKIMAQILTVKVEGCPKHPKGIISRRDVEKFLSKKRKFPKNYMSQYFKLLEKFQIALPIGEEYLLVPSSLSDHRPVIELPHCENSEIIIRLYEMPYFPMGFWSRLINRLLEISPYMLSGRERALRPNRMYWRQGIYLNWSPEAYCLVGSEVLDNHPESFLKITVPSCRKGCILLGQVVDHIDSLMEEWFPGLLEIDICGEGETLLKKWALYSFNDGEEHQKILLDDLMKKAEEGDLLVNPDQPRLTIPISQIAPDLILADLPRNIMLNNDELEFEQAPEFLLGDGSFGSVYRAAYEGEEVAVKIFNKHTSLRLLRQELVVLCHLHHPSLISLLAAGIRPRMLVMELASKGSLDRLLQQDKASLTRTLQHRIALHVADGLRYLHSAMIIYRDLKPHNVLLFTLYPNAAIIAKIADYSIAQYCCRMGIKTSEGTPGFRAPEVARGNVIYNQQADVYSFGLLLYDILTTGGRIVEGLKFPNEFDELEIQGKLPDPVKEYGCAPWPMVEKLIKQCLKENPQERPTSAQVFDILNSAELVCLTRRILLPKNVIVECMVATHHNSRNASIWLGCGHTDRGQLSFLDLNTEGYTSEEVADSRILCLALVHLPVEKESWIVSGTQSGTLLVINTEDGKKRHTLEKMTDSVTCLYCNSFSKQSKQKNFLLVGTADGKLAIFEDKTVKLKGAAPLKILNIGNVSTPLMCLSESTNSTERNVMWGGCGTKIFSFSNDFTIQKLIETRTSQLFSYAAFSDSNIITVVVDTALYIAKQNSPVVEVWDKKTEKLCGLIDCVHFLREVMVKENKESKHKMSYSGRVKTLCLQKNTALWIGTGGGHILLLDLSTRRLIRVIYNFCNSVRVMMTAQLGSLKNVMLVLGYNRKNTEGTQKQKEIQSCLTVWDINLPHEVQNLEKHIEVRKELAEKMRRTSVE
Leucine-rich repeat serine/threonine-protein kinase 2 (Homo sapiens), sequence (Q5S007 whole entry): as the sequence (Q5S007 whole entry G2019S) above, with S2019G counted along it
Tyrosine-protein kinase Yes (Homo sapiens), sequence (P07947 2-543 limits assumed): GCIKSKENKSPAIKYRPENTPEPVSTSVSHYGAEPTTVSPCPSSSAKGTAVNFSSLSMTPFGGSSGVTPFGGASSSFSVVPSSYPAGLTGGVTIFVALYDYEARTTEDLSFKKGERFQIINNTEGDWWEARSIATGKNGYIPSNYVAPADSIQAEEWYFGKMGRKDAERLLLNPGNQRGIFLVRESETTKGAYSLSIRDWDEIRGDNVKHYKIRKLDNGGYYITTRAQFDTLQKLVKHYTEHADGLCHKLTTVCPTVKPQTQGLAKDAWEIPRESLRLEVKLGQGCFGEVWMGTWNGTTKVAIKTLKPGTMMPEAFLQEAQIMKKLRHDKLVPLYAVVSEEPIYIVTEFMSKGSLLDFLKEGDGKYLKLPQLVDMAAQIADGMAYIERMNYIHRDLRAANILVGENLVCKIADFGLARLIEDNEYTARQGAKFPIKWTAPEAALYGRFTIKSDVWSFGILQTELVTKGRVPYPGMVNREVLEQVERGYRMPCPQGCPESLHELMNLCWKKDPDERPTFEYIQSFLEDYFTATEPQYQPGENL
Serine/threonine-protein kinase B-raf (Homo sapiens), P15056 [V600E], sequence (P15056 whole entry V600E): as the sequence (P15056 whole entry) above, with V600E counted along it
RAF proto-oncogene serine/threonine-protein kinase (Homo sapiens), sequence (P04049 whole entry): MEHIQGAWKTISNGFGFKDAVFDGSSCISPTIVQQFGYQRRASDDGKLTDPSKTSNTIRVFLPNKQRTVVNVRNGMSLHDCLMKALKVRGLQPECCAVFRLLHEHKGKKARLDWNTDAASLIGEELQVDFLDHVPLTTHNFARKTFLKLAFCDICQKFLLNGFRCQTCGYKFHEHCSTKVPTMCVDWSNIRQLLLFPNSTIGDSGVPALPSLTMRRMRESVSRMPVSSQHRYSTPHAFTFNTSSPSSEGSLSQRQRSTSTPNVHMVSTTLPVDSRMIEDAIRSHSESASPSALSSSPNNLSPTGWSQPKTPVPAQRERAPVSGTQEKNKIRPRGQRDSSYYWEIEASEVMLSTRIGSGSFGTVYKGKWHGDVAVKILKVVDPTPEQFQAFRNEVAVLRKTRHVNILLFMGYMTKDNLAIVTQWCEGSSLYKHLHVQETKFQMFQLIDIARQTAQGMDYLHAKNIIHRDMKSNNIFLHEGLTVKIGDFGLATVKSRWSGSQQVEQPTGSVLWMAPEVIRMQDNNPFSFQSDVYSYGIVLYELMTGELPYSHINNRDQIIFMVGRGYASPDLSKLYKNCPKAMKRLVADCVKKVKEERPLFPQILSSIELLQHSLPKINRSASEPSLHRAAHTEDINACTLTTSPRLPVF

By inhibition is commonly meant the change of the read-out against control, counted positive when it falls. Consider `COc1ccc(-c2ccncc2)cc1C(N)=O`, for which the inhibition in experiment [1] is 0.74%; in [2], -1.44%; in experiment [3], 3.66%; in experiment [4], -0.9%; in [5], 1.01%; in experiment [6], 6.32%. The inhibition is 8.48% in [7]; 5.07% in experiment [8]; 5.66% in experiment [9]; 1.23% in experiment [10]; -2.86% in [11]; 1.8% in experiment [12]. Further, the inhibition in experiment [13] was determined as 2.34%; in experiment [14], 2.67%; in experiment [15] it was 5.73%; in [16], 4.45%; in [17], 9.13%.

On to `COc1ccccc1Nc1ncc(-c2ccccc2)o1`, for which the inhibition came to 2.12% in experiment [1]; 2.01% in experiment [2]; 6.48% in experiment [3]; 0.73% in experiment [4]; 4.36% in [5]; 6.58% in experiment [6]. Also, the inhibition in experiment [7] came out at 7.19%; in experiment [8], 4.73%; in experiment [9] it was 3.58%; in [10], 3.32%; in experiment [11] it was 1.9%; in experiment [12], 2.31%. The inhibition in [13] was found to be 2.99%; in experiment [14] it was 4.53%; in experiment [15] it was 8.57%; in [16] it was 6.36%; in experiment [17], 11.3%.

With `Cc1ccc(NC(=O)c2ccnc(N3CCCC3)c2)cc1-c1ccc(C(=O)NCC2CC2)cc1`, the inhibition in experiment [1] is 1.97%; in experiment [2], 2.17%; in experiment [3], 3.08%; in experiment [4] it was -2.27%; in [5], 0.03%; in [6], 8.24%. Further, the inhibition in [7] is 14.7%; in experiment [8], 7.57%; in experiment [9] it was 15%; in [10], 4.02%; in experiment [11], -6.49%; in experiment [12], -0.18%. Besides, the inhibition in [13] came out at 2.34%; in experiment [14], 1.63%; in [15], 6.13%; in [16], 4.42%; in [17] it was 7.81%.

For `NC(=O)c1cccc(Nc2nccc(Nc3cccc4[nH]ncc34)n2)c1`, the inhibition in experiment [1] was 54.4%; in experiment [2], 32%; in experiment [3], 82.5%; in [4], -2.28%; in experiment [5], 4.64%; in experiment [6], -3.03%. Besides, the inhibition in experiment [7] is 4.38%; in experiment [8], -3.72%; in experiment [9] it was 3.75%; in [10], -3.86%; in experiment [11], -3.49%; in experiment [12], -3.26%. In addition, the inhibition came to 3.19% in experiment [13]; 0.85% in experiment [14]; 8.7% in [15]; 4.42% in [16]; 30.9% in experiment [17].

Regarding `O=C(Nc1n[nH]c2nc(-c3ccco3)c(Br)cc12)C1CC1`, the inhibition in experiment [1] turned out to be 4.49%; in [2], 4.26%; in experiment [3], 13.8%; in experiment [4], 1.19%; in [5], 3.08%; in [6] it was 5.54%. Also, the inhibition in [7] stood at 5.7%; in experiment [8], 6.02%; in [9], 5.23%; in experiment [10], 1.52%; in experiment [11], 2.37%; in experiment [12] it was 5.57%. Also, the inhibition in [13] was 1.08%; in experiment [14] it was 2.41%; in experiment [15] it was 2.93%; in experiment [16], 2.74%; in experiment [17], 6.98%.

`CC1=C(C(=O)Nc2ccc3[nH]ncc3c2)C(c2ccc(Cl)c(Cl)c2)CC(=O)N1` (centres undefined): the inhibition in experiment [1] turned out to be 1.34%; in experiment [2], 4.16%; in [3], 20%; in [4], 0.71%; in experiment [5], 2.3%; in experiment [6], 5.79%. Besides, the inhibition in [7] was 31.6%; in experiment [8], 6.48%; in experiment [9], 31.4%; in experiment [10], 4.61%; in experiment [11] it was 2.44%; in experiment [12], -3.53%. Further, the inhibition in [13] was found to be 0.93%; in experiment [14] it was 2.44%; in [15], 4.77%; in experiment [16] it was 0.95%; in experiment [17] it was 8.99%.

As to `COc1cccc(-n2ncc3c(N/N=C/c4cccc(F)c4)ncnc32)c1`, the inhibition is 8.11% in experiment [1]; 6.17% in experiment [2]; 31% in [3]; -0.37% in experiment [4]; -0.02% in [5]; 4.04% in experiment [6]. For the same compound, the inhibition in experiment [7] was 5.91%; in [8], 3.95%; in experiment [9], 5.71%; in [10] it was 0.69%; in experiment [11], -6.84%; in experiment [12], 3.28%. Also, the inhibition in [13] was 1.56%; in experiment [14] it was -3.46%; in experiment [15], -0.49%; in experiment [16], 0.79%; in experiment [17], 2.23%.

(Values after ChEMBL document CHEMBL1961873, “Compounds: GSK PKIS; Assays: Nanosyn kinase panel” (2012).)
